PubChem BioAssay (Tox21)
Unmarked numbers belong to inactive results. Results filed as inconclusive are left out. Entries that show only a call come without a potency. Active and inactive are the calls of the source. Calls follow the shape of the dose curve; as a rule, active = well fitted curve in the direction sought with a large enough effect in the repeat runs; inconclusive = weak or mixed curves; inactive = no such curve, though single readings can be large; an effect the other way counts as inactive or inconclusive.

Columns and labels:
[1] = A CellTox Green Cytotoxicity Assay to monitor cytotoxicity in HEK293 cells - 40 hour (AID 1224871); also: nearly all actives have a fitted effect of over 45% in size
How it was run: (§1)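 Cells (HEK293, 600/well) and dye reagent are dispensed together. After 5 h at 37 C, 23 nL compound is pinned in. Plates stay at 37 C for 40 h with fluorescence read at 0h, 8h, 16h, 24h, 32h and 40h.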

[2] = qHTS RealTime-Glo MT Cell Viability Assay in HEK293 cells - 16 hour (AID 1224872); also: nearly all actives have a fitted effect of over 50% in size; also: potency is read from the fitted curve at half-maximal effect
How it was run: (§2)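 Reads taken at 0, 8, 16, 24, 32 and 40 h from the same wells. HEK293 cells (600/well) carried RealTime-Glo reagents from seeding, with compound added after a 5 h settle at 37 C.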

[3] = qHTS RealTime-Glo MT Cell Viability Assay in HepG2 cells - 8 hour (AID 1224873); also: nearly all actives have a fitted effect of over 55% in size
How it was run: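 HepG2 cells (600/well) mixed with RealTime-Glo MT reagent, settled 5 h at 37 C/5% CO2 before compound addition. Nonlytic NanoLuc luminescence from viable-cell prosubstrate reduction read repeatedly during 40 h treatment at 37 C.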

[4] = qHTS RealTime-Glo MT Cell Viability Assay in HEK293 cells - 40 hour (AID 1224874); settings: RealTime-Glo luminescence; max response: hits give low values; also: nearly all actives have a fitted effect of over 50% in size; also: potency is read from the fitted curve at half-maximal effect
How it was run: (§3)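 Real-time viability in HEK293: signal arises when living cells convert a prosubstrate for NanoLuc in the medium, so luminescence tracks viable cell number. Compound (23 nL, DMSO) added 5 h post-seeding; kinetic reads at 0–40 h, 37 C.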

[5] = A CellTox Green Cytotoxicity Assay to monitor cytotoxicity in HEK293 cells - 24 hour (AID 1224875); also: series mostly up to about 77 µM; nearly all actives have a fitted effect of over 45% in size
How it was run: as §1

[6] = A CellTox Green Cytotoxicity Assay to monitor cytotoxicity in HepG2 cells - 16 hour (AID 1224876); also: nearly all actives have a fitted effect of over 45% in size; also: potency is read from the fitted curve at half-maximal effect
How it was run: (§4)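 Cells and non-lytic dye reagent are dispensed together (600 HepG2 cells/well) and incubated 5 h before DMSO compound transfer. Kinetic fluorescence is then recorded in the same wells during 40 h at 37 C.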

[7] = qHTS RealTime-Glo MT Cell Viability Assay in HepG2 cells - 32 hour (AID 1224877); also: nearly all actives have a fitted effect of over 55% in size
How it was run: (§5)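 HepG2 suspension premixed with RealTime-Glo reagents is plated at 600 cells per well and left 5 h at 37 C/5% CO2. Compounds in DMSO then go in, and bioluminescence reflecting viable cell number is recorded over 40 h.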

[8] = A CellTox Green Cytotoxicity Assay to monitor cytotoxicity in HepG2 cells - 24 hour (AID 1224878); also: nearly all actives have a fitted effect of over 45% in size; also: potency is read from the fitted curve at half-maximal effect
How it was run: as §4

[9] = A CellTox Green Cytotoxicity Assay to monitor cytotoxicity in HepG2 cells - 40 hour (AID 1224879); also: nearly all actives have a fitted effect of over 40% in size; also: potency is read from the fitted curve at half-maximal effect
How it was run: as §4

[10] = qHTS RealTime-Glo MT Cell Viability Assay in HEK293 cells - 0 hour (AID 1224880)
How it was run: as §3

[11] = A CellTox Green Cytotoxicity Assay to monitor cytotoxicity in HEK293 cells - 32 hour (AID 1224881); also: nearly all actives have a fitted effect of over 40% in size
How it was run: as §1

[12] = A CellTox Green Cytotoxicity Assay to monitor cytotoxicity in HepG2 cells - 0 hour (AID 1224882); also: nearly all actives have a fitted effect of over 35% in size
How it was run: as §4

[13] = A CellTox Green Cytotoxicity Assay to monitor cytotoxicity in HepG2 cells - 32 hour (AID 1224883); also: nearly all actives have a fitted effect of over 50% in size; also: potency is read from the fitted curve at half-maximal effect
How it was run: as §4

[14] = A CellTox Green Cytotoxicity Assay to monitor cytotoxicity in HEK293 cells - 8 hour (AID 1224884); also: nearly all actives have a fitted effect of over 35% in size
How it was run: as §1

[15] = qHTS RealTime-Glo MT Cell Viability Assay in HepG2 cells - 16 hour (AID 1224885); also: nearly all actives have a fitted effect of over 50% in size
How it was run: as §5

[16] = qHTS RealTime-Glo MT Cell Viability Assay in HEK293 cells - 24 hour (AID 1224886); also: nearly all actives have a fitted effect of over 50% in size; also: potency is read from the fitted curve at half-maximal effect
How it was run: as §2

[17] = qHTS RealTime-Glo MT Cell Viability Assay in HepG2 cells - 0 hour (AID 1224889); also: nearly all actives have a fitted effect of over 50% in size
How it was run: as §5

[18] = A CellTox Green Cytotoxicity Assay to monitor cytotoxicity in HEK293 cells - 16 hour (AID 1224888); also: nearly all actives have a fitted effect of over 35% in size
How it was run: as §1

[19] = qHTS RealTime-Glo MT Cell Viability Assay in HEK293 cells - 8 hour (AID 1224887)
How it was run: as §3

SMILES | Potency [1] | Potency [2] | outcome [3] | max response [4] [%] | Potency [5] | Potency [6] | Potency [7] | Potency [8] | Potency [9] | Potency [10] | Potency [11] | Potency [12] | Potency [13] | Potency [14] | outcome [15] | Potency [16] | Potency [17] | Potency [18] | Potency [19] | Potency [4]
O=C(O)c1cc(C(=O)O)c(C(=O)O)cc1C(=O)O | inactive | inactive | inactive | 0.796 | inactive | inactive | inactive | inactive | inactive | inactive | inactive | inactive | inactive | inactive | inactive | inactive | inactive | – | – | –
C[C@H](CN1CCCC1)C(=O)c1ccc(C(F)(F)F)cc1 | – | – | inactive | – | – | 21.3 µM (active) | – | 21.3 µM (active) | 21.3 µM (active) | inactive | – | inactive | 21.3 µM (active) | inactive | – | – | inactive | inactive | – | –
CC(C)Cc1nccs1 | inactive | – | inactive | 3.56 | inactive | inactive | inactive | inactive | inactive | inactive | inactive | inactive | – | inactive | inactive | inactive | inactive | – | – | –
CC(C)Oc1ccccc1O | – | inactive | inactive | 2.84 | inactive | inactive | inactive | inactive | inactive | – | inactive | inactive | – | inactive | inactive | – | inactive | – | inactive | –
Cc1ccc(Cl)c(OCC(O)CNC(C)(C)C)c1 (centres undefined) | inactive | inactive | inactive | 1.75 | inactive | inactive | inactive | inactive | inactive | inactive | inactive | inactive | inactive | inactive | inactive | – | inactive | inactive | inactive | –
CCC(C)CCCC(C)(C)O (centres undefined) | inactive | inactive | inactive | 21.8 | inactive | inactive | inactive | inactive | inactive | inactive | inactive | inactive | inactive | – | inactive | inactive | inactive | inactive | inactive | –
CCN(CCCCOC(=O)c1ccc(OC)c(OC)c1)C(C)Cc1ccc(OC)cc1 (centres undefined) | inactive | – | inactive | – | inactive | inactive | inactive | – | – | inactive | inactive | inactive | – | inactive | inactive | – | inactive | inactive | – | –
O=C(OCCOCCOCCOC(=O)c1ccccc1)c1ccccc1 | – | inactive | inactive | 13.2 | inactive | inactive | inactive | – | – | inactive | inactive | inactive | – | inactive | inactive | inactive | inactive | inactive | – | –
CC(CN=Cc1ccccc1O)N=Cc1ccccc1O (centres undefined) | inactive | inactive | inactive | 0.376 | inactive | inactive | inactive | inactive | inactive | inactive | inactive | inactive | – | inactive | inactive | inactive | inactive | inactive | inactive | –
CC1(COc2ccc(CC3SC(=O)NC3=O)cc2)CCCCC1 (centres undefined) | inactive | – | inactive | 1.6 | – | inactive | inactive | inactive | – | inactive | – | inactive | inactive | inactive | inactive | inactive | inactive | – | inactive | –
O=C1c2ccccc2C(=O)c2c1ccc(O)c2O | – | inactive | inactive | -2.45 | inactive | inactive | inactive | inactive | inactive | inactive | inactive | inactive | inactive | inactive | inactive | inactive | inactive | inactive | inactive | –
Oc1ccc(CCNCCCCCCNCCc2ccccc2)cc1O | inactive | 23.9 µM (active) | inactive | – | inactive | inactive | – | inactive | – | – | inactive | inactive | – | inactive | inactive | – | inactive | inactive | – | 23.9 µM (active)
NCCOCCOCCN | – | inactive | inactive | -14 | inactive | inactive | inactive | inactive | inactive | inactive | inactive | inactive | inactive | inactive | inactive | inactive | inactive | inactive | inactive | –
CC(C)(C)NCC(O)COc1ccc(NC(=O)NC2CCCCC2)cc1 (centres undefined) | inactive | – | – | – | inactive | inactive | – | inactive | inactive | – | inactive | inactive | inactive | inactive | – | – | – | – | – | –
CCOc1ccccc1O | – | inactive | inactive | -54.1 | inactive | inactive | inactive | inactive | inactive | – | inactive | inactive | inactive | – | inactive | 19.5 µM (active) | inactive | inactive | – | –
O=C(C1CCCCC1)N1CC(=O)N2CCCc3ccccc3C2C1 (centres undefined) | inactive | inactive | inactive | -23.1 | inactive | inactive | inactive | inactive | inactive | – | inactive | inactive | – | inactive | inactive | – | inactive | inactive | inactive | –
